Screening results: PubChem BioAssay, National Center for Advancing Translational Sciences (NCATS)
GLP1R inv ag = inverse agonists of human GLP-1 receptor. 410,000 compounds, 1.6% hits. HEK293 GLP-1R CRE-luciferase, luminescence, 24 h; GLP-1R form is constitutively active. Potency, µM (top dose mostly 38.3 µM), for the others: at the highest dose activity change, negative = inhibition, most hits filed as inhibitors. AID 624417; further: on the % scale 0 is the no-effect control and ±100 the full control effect; nearly all actives have a fitted effect of over 55% in size
Target sequence (P43220 whole entry, looked up): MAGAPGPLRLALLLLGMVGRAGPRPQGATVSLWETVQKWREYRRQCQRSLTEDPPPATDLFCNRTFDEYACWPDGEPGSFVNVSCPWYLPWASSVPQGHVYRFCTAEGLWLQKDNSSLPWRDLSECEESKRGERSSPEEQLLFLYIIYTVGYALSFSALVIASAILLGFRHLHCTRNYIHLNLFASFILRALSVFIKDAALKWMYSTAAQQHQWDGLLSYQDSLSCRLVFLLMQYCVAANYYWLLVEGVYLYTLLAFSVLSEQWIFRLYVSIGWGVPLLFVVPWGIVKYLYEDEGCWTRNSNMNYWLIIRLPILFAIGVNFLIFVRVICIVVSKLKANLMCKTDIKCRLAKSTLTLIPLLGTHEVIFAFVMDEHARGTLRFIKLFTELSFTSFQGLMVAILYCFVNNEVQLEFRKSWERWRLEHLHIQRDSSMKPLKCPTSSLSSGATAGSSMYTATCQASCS
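Constitutively active GLP-1R drives a cAMP-responsive luciferase in stably transfected HEK293 cells; test compounds are added after overnight (12 h) attachment and left 24 hr, and signal loss in luminescence marks inhibition.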
GLP1R ag = GLP-1 receptor (human) agonism; P43220; HEK293 GLP-1R CRE-luciferase, luminescence, 4-6 h; cells express a hypersensitive GLP-1R form; Potency, µM (top dose mostly 45.6 µM), for the others: at the highest dose activation, hits mostly activators; 380,000 compounds, 0.007% hits; AID 624172; further: % of control where 0% means no effect
HEK293 tox = cytotoxic in the GLP-1 receptor inverse agonist counter-screen. HEK293 cAMP-luciferase reporter cells, luminescence, 24 h. Potency, µM (highest dose often 38.3 µM), without a hit: at the highest dose activity change, negative = inhibition, most hits filed as inhibitors. 410,000 compounds, 0.13% hits;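 further: loss of luciferase light is scored as toxicity; on the % scale 0 is the no-effect control and ±100 the full control effect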
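Step one: seed cells (200 cells/uL, DMEM with 10% Nu serum, 1% pen-strep). Step two: 12-hour incubation at 37 deg C. Step three: pin 23 nL compound, incubate 24 hr. Step four: add luciferase reagent, read luminescence 12 min later.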
Starred values were filed as active, the others as inactive; ? = inconclusive; / = not tested or not shown; [ ] = dose if it differs, or a comment. Most compounds without a hit are left out; they make up all but 1.7% or so of the library. The call rests on the fitted dose curve; in most records, active means well fitted curve in the direction sought with a large enough effect; inconclusive means small, poorly fitted or top-dose-only effect, or another doubt; inactive means no such curve, though single readings can be large; an effect the other way counts as inactive or inconclusive. Potency means the concentration at half of the fitted maximal effect.

SMILES | GLP1R inv ag | GLP1R ag | HEK293 tox
Cc1cc(NC(=O)c2sc(Nc3ccc(F)c(Cl)c3)nc2N)no1 | 13.1%[7.66 µM] | -3.3% | 5.2%[7.66 µM]
CCCNC(=O)C1(C)CCCN(Cc2cccc3ccccc23)C1 (stereo not drawn) | 10µM* | 7.9% | -8.0%
Cc1ccc(-c2nc(CS(=O)CC(=O)NC(C)CCc3ccccc3)c(C)o2)cc1 (stereo not drawn) | 8.91µM* | -0.4% | -0.5%
CCOC(=O)C(=NCCCN(C)C)NNc1ccc(Br)cc1 | 3.98µM* | -1.2% | ?
CC1CCCN(CC(O)COC(c2ccccc2)c2ccccc2)C1 (stereo not drawn) | ? | 5.9% | -14.7%
COc1ccc(Nc2nn(-c3ccc(OC(F)(F)F)cc3)nc2C(C)=O)cc1 | 2.7% | / | -0.7%
O=C1C(Cl)=C(NCCN2CCCCC2)C(=O)c2ccccc21 | 11.2µM* | -7.1% | ?
C=C(C)COc1ccc(-c2ncncc2-c2ccccc2OC)c(O)c1 | ? | 29.0% | 7.1%
Cc1cccc(Oc2nc(-c3ccncc3)nc3ccccc23)c1 | ? | 21.3% | 14.4%
O=C(/C=C/c1ccc2c(c1)OCO2)NCCSCc1c(Cl)cccc1Cl | 10µM* | -0.5% | 0.3%
Cc1cccc(-c2nc(CN3CCCC(C(=O)NC4CCCCC4)C3)c(C)o2)c1 (stereo not drawn) | 3.55µM* | 3.9% | ?
CO/N=C/C(=N\Nc1ccccc1)C(=O)c1ccccc1 | ? | 20.7% | 11.8%
CCCSCCCNC(=O)c1ccc2c(c1)sc1nc(-c3ccc(OCC)cc3)cn12 | 14.3% | / | 0.0%
O=C(/C=C/c1ccc(-c2cccc([N+](=O)[O-])c2)o1)N1CCOCC1 | 141.1% | ? | -18.3%
COc1cccc(-c2cc3nc(Nc4ccc(OC)c(OC)c4)n(C)c(=O)c3s2)c1 | -23.7% | -8.7% | -24.2%
CCC(=O)N(Cc1cc2cc(C)c(C)cc2[nH]c1=O)C1CCCCC1 | 10µM* | -3.1% | -28.8%
CCOc1ccc(-c2[nH]ncc2Oc2ccccc2OC)c(O)c1 | 8.91µM* | 9.9% | ?
CC(C)Oc1ccc(C(=O)/C(=C\c2cccs2)c2nc3ccccc3o2)cc1 | 7.08µM* | 8.5% | 9.3%
N/C(Cc1cccc2ccccc12)=N\OC(=O)c1ccccc1F | 19.7% | 10.1% | 17.0%
O=C(Nc1ccc(F)cc1)C(Cc1ccccc1)n1cccc1 (stereo not drawn) | 12.6µM* | 11.9% | -5.3%
COc1ccc(S(=O)(=O)c2c(C(=O)c3ccc(C)c(C)c3)cnc3ccc(F)cc23)cc1 | ? | / | -21.8%
O=C1c2ccccc2NC(c2ccc(Cl)cc2Cl)N1Cc1ccccc1 (stereo not drawn) | 7.08µM* | -15.4% | -13.9%
CC[n+]1c(/C=C/c2c[nH]c3ccccc23)ccc2cc(C)ccc21 | 10µM* | -7.0% | ?
COc1ccc(NC(=S)NC(NC(=O)c2cccc(C)c2)C(Cl)(Cl)Cl)c([N+](=O)[O-])c1 (stereo not drawn) | 8.91µM* | -7.7% | ?
CO[C@]12C[C@@H](COC(=O)c3cncc(Br)c3)CN(C)[C@@H]1Cc1cn(C)c3cccc2c13 | / | 5.1% | /
SMILES | GLP1R inv ag | GLP1R ag | HEK293 tox
Cn1nnnc1SCC(=O)c1cccs1 | 1.1% | -2.5% | 3.7%
CCOC(=O)C1Nc2ccccc2C2c3ccccc3CC12 (stereo not drawn) | 9.4% | 33.4% | 3.0%
COC(=O)c1c(NC(NC(=O)C(C)C)C(Cl)(Cl)Cl)sc2c1CCC2 (stereo not drawn) | 8.91µM* | -2.0% | -4.8%
COc1ccc(C(=O)c2ccc(CC(=O)O)s2)cc1 | 6.6% | -0.7% | -8.2%
CCC(C(=O)Nc1ccccc1)c1ccccc1 (stereo not drawn) | ? | -0.6% | 17.9%
CCCCCCOC(=O)c1cccnc1 | / | 0.6% | /
COc1ccc(/C=C2\SC(=S)N(CCC(=O)NCCCn3ccnc3)C2=O)cc1 | ? | -3.6% | -6.1%
CCCCN(C)CCNC(=S)Nc1ccc2nc(N3CCN(CC)CC3)cc(C)c2c1 | 1.12µM* | 11.3% | 5.01µM*
COc1ccccc1N(C(=O)CCl)c1cn(C(C)=O)c2ccccc12 | 3.16µM* | -6.6% | ?
CCc1nc2nc(C)c(NS(=O)(=O)c3ccc(C)cc3)c(=O)n2[nH]1 | 14.5% | / | 11.9%
CC1CCN(C(=O)C(C)c2ccc([N+](=O)[O-])cc2)CC1 (stereo not drawn) | 12.1% | 4.1% | -13.9%
O=C(NCCN1CCOCC1)c1ccc2c(c1)N(Cc1ccc(F)cc1)C(=O)CS2 | 20.2% | -2.3% | -8.6%
COc1ccc(OC)c(NC(=S)N(CCc2c(C)[nH]c3ccc(C)cc23)Cc2cccs2)c1 | 11.2µM* | -2.6% | 6.4%
CC1CCCN(Cc2nc(Cc3ccccc3Cl)no2)C1 (stereo not drawn) | 10µM* | 12.8% | 0.6%
CC1CC(C)CN(C(=O)CCn2c(=O)oc3ccccc32)C1 (stereo not drawn) | 0.4% | -2.2% | 0.3%
CCCC(=O)Nc1cc(OC)c(C(=O)OC)cc1Cl | 11.3% | 0.3% | 18.1%
O=C(NCc1cccs1)C(Cc1ccccc1)n1cccc1 (stereo not drawn) | ? | 10.8% | 10.9%
O=C(Cn1nc(C(F)(F)F)c2c1CCCC2)Nc1ccc(Br)cc1 | ? | / | 3.6%
COCCNC(=S)NN=C1CCCCC1 | -8.8%[7.66 µM] | -1.5% | -0.9%[7.66 µM]
CCOC(=O)C1(Cc2ccccc2C)CCCN(C(=O)CCc2cccnc2)C1 (stereo not drawn) | -0.1% | 5.5% | 0.0%
N#Cc1ccc(CC(=O)c2ccccc2)[nH]c1=O | 2.5% | -12.6% | 42.2%
CCCc1cc(C(=O)Nc2cccc3ccccc23)n(C)n1 | ? | 18.2% | -7.9%
NC(=O)c1ccccc1NC(=O)CN1CCN(Cc2ccccc2)CC1 | -10.4% | -0.2% | -4.2%
Cc1cccc(NC(=O)Cn2cc(C(=O)c3ccco3)c3ccccc32)c1C | -26.1% | / | -10.9%
Cc1cc(C)c(S(=O)(=O)N2CCN(C(=O)c3ccc(-n4nc(C)c(Cl)c4C)cc3)CC2)c(C)c1 | 7.08µM* | 1.2% | 6.8%
SMILES | GLP1R inv ag | GLP1R ag | HEK293 tox
Cc1cccn2c(=O)cc(COc3cccc(NC(=O)COc4ccccc4)c3)nc12 | 3.7% | / | -0.3%
Cc1ccc(-c2nc(CS(=O)(=O)CC(=O)NCCCN(Cc3ccccc3)C(C)C)c(C)o2)cc1 | 4.47µM* | 2.2% | ?
COc1cc(C(=O)N2CCc3ccccc32)cc(OC)c1OC | -27.0% | -3.8% | -3.7%
CCN1CCN(C(c2cccs2)C(C)NS(=O)(=O)c2ccc(Br)cc2)CC1 (stereo not drawn) | 11.2µM* | -4.1% | ?
Cc1ccc(CN2CCSc3ccc(C(=O)N4CCN(c5cc(C)ccc5C)CC4)cc32)cc1 | 11.2% | / | 0.4%
Cc1ccc(C(=O)N/C(=C\c2ccc(-c3cc(Cl)ccc3Cl)o2)C(=O)NCc2cccnc2)cc1 | ? | 1.5% | 1.3%
CNc1sc(C(=O)c2ccc(F)cc2)c(N)c1-c1nc2ccccc2s1 | 0.0% | 10.4% | 11.2µM*
CC(C)[C@H](NC(=O)OC(C)(C)C)c1cc(C(=O)NCCO)c(N)s1 | 18.2% | / | -3.6%
O=C(Oc1cccc(C(=S)N2CCOCC2)c1)c1ccc([N+](=O)[O-])cc1 | -10.2% | -1.0% | 17.3%
